Where a name gives a salt, the structure may show the parent alone.
system: primary human hepatic stellate cells (donor 1); experiment: ACTA2 mRNA fold change vs DMSO (normalised to PSMB2); higher = more ACTA2 expression; conditions: 48 h
Procedure: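 Secondary qRT-PCR screen in primary human HSCs (donor 1), 384-well plates, with compounds dispensed in quadruplicate and incubated for 48 h. Cells-to-CT lysates were used for multiplexed TaqMan qPCR of ACTA2 or COL1A1 with PSMB2 as reference. Fold changes versus DMSO come from a linear model (Ct_gene ~ Ct_PSMB2 + plate + chemical). A hit is defined as COL1A1 and ACTA2 FC <0.5 (FDR <0.05) with PSMB2 between 0.2 and 2.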

| Structure (SMILES) | ACTA2 mRNA fold change |
| --- | --- |
| CS(=O)(=O)CCNCc1ccc(-c2ccc3ncnc(Nc4ccc(OCc5cccc(F)c5)c(Cl)c4)c3c2)o1 (6.66667 µM) | 1.05 |
| CCCCCCCCCCCCC/C=C/[C@@H](O)[C@H](CO)N(C)C [N,N-Dimethylsphingosine] (3.33333 µM) | 0.651 |
| C[C@@H](Oc1cc(-c2cnn(C3CCNCC3)c2)cnc1N)c1c(Cl)ccc(F)c1Cl (11.1 µM) | 0.15 |
| Cc1nc(Nc2ncc(C(=O)Nc3c(C)cccc3Cl)s2)cc(N2CCN(CCO)CC2)n1 (33.3333 µM) | 0.192 |
| NC(N)=NC(=O)c1nc(Cl)c(N2CCCCCC2)nc1N [5-(N,N-hexamethylene)amiloride] (33.3333 µM) | 0.0262 |
| Cc1cnc(-c2cnc(NCCNc3ccc(C#N)cn3)nc2-c2ccc(Cl)cc2Cl)[nH]1 (33.3333 µM) | 0.259 |
| O=C(c1ccc(/C=C/c2n[nH]c3ccccc23)cc1)N1CCNCC1 (33.3333 µM) | 0.0375 |
| Cn1cc(C2=C(c3ccc(Cl)cc3Cl)C(=O)NC2=O)c2ccccc21 (33.3333 µM) | 0.332 |
| Cc1ccc2c(c1)c1c3n2CCNC3CCC1 (stereo not given) [Pirlindole mesylate] (20.6667 µM) | 0.712 |
| CCNC(=O)c1noc(-c2cc(C(C)C)c(O)cc2O)c1-c1ccc(CN2CCOCC2)cc1 (11.1 µM) | 1.19 |
